About 83,000 compounds went through this panel and 20% of them were active in at least one assay; those are over-represented in the sample as a whole.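 A percent growth of 40 corresponds to 60% growth inhibition; 0 means no net growth; -100 means all cells died. Active threshold: below 10.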 A number with no mark means an inactive call. Active and inactive are the calls of the source.
Test system: MDA-MB-468 breast
Assay: NCI-60 one-dose screen, 48 h (100 = growth as untreated, 0 = no growth, -100 = all killed)
Settings: 10 µM unless noted

Compound	growth
O=C(CCc1ccc(O)cc1)N/N=C/c1cc(Br)ccc1O	56.8%
Nc1c(C(=O)Nc2ccc(C(F)(F)F)cc2)sc2nc(-c3cnccn3)cc(-c3cccs3)c12	69.9%
O=C(Nc1ccc(Oc2cccc(Cl)c2)c(Cl)c1)c1cccnc1	-9.21% (active)
CC(C)(C)c1ccc(S(=O)(=O)N[C@H]2CC[C@H]3[C@@H]4CCc5cc(O)ccc5[C@H]4CC[C@]23C)cc1	57.8%
COc1ccc2c(CCCc3ccc(Cl)cc3Cl)c3[n+](cc2c1OC)CCc1cc2c(cc1-3)OCO2	-49% (active)
CC(C)C(=O)Nc1n[nH]c2cc(-c3cccc(NS(=O)(=O)C4CC4)c3)ccc12	21.6%
COc1cc2nc(-c3ccc(C(F)(F)F)cc3)cc(OCCN3CCC(O)CC3)c2cc1OC	81.1%
C[N+](C)(C)c1ncnc2nc[nH]c12	90.3%
Nc1c(C(=O)Nc2ccccn2)sc2nc3c(cc12)CCCC3	43.8%
Cc1[nH]cnc1/C=C1\SC(N2CCCCC2)=NC1=O	101%
O=C(NCc1ccccc1)/C(=C/c1ccccc1)NC(=O)c1ccccc1	93.9%
COC(=O)[C@]12CCC(C)(C)C[C@H]1C1=CC[C@@H]3[C@@]4(C)C/C(=C/c5cccnc5)C(=O)C(C)(C)[C@@H]4CC[C@@]3(C)[C@]1(C)CC2	-22.5% [100 µM] (active)
O=C(c1ccccc1)c1c(/C=C/c2ccccc2)c2ccccc2[nH]c1=O	94.5%
CCCCCCCCCCCCCCCCCC1=NC(C)(C)CN1CC(C)O (stereo not given)	115%
c1ccc(CSc2nnc3c4c5c(sc4nc(-c4cccnc4)n23)CCCCCC5)cc1	0.132% (active)
Cn1cc(-c2csc(-c3cn(CCCN4CCOCC4)c4ccccc34)n2)c2cccnc21	65.1%
O=C(CCN1CCCC1)Nc1ccc2c(Nc3ccc(F)cc3)c3ccccc3nc2c1	-66.6% (active)
C=C1C(=O)O[C@H]2[C@H]1CC/C(COC(=O)c1cn(C)c3ccccc13)=C\CC[C@@]1(C)O[C@@H]21	-66.4% (active)
CCCCCCCCCCCCCCCCSC(=NCC)NCC	-37.3% (active)
Cc1nn(C)c2ncnc(Nc3ccccc3Br)c12	107%
CC(C)(C)OC[C@@H]1N=C(c2ccc(Br)cc2)Nc2nc3ccccn3c2C1=O	45.6%
C[C@H]1[C@H]2[C@H]3CC[C@@H]4[C@@]5(C)CC[C@H](O)C(C)(C)[C@@H]5CC[C@@]4(C)[C@]3(C)CC[C@]23CO[C@]1(C)[C@@H](C(=O)/C=C\c1cccnc1)C3	20.5%
Nc1ncc(-c2ccc3ncnc(NCc4ccccc4)c3c2)cn1	-11.7% (active)
CC(=O)N(C)N=Nc1ccc(C)cc1	104%
CNC(=O)c1cc(Oc2ccc3c(c2)sc2nc(-c4cc(OC)c(OC)c(OC)c4)cn23)ccn1	4.35% (active)

— PubChem BioAssay (NCI)
